Laboratory results published in PubChem BioAssay AID1159580 (chemical genetic matrix, 2015).
The whole screen tested about 5,500 compounds, of which about 2,000 (36%) were called active. Another 18% or so got no clear call; they are omitted. Cut-off read from the data, not from the text of the source: active = normalized growth mostly below about 0.91 (no sharp cut-off); inconclusive = no clear call, values can overlap the other calls; inactive = mostly above about 0.92. Some of the results follow.

Assay: chemical genetic growth profiling, strain panel (AID 1159580);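 note: tested at 20 µM; growth read once vehicle control cultures reached saturation at 30 °C; 1 = growth at the plate median or of vehicle wells; lower values mean less growth of the strain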
Settings: growth OD

Measured: normalized growth

CCOC(=O)OC(C)OC(=O)C1N2C(=O)C(NC(=O)[C@H](N)c3ccccc3)C2SC1(C)C (stereo not given in full)
inactive: S. cerevisiae deletion strains, locus YJR075W, strain HOC1, active compounds read low 0.966 | S. cerevisiae deletion strains, locus YKL009W, strain mrt4, active compounds read low 0.946 | S. cerevisiae deletion strains, locus YKL068W, active compounds read low 0.98 | S. cerevisiae deletion strains, locus YKL085W, strain MDH1 (second series), active compounds read low 0.989 | S. cerevisiae deletion strains, locus YKL085W, strain MDH1, active compounds read low 0.989 | S. cerevisiae deletion strains, locus YKL160W, strain elf1, active compounds read low 0.966 | S. cerevisiae deletion strains, locus YKL190W, strain CNB1, active compounds read low 0.975 | S. cerevisiae deletion strains, locus YKR001C, strain vps1, active compounds read low 0.98 | S. cerevisiae deletion strains, locus YKR026C, strain gcn3, active compounds read low 1.01 | S. cerevisiae deletion strains, locus YKR091W, strain srl3, active compounds read low 0.977 | S. cerevisiae deletion strains, locus YLL001W, strain dnm1, active compounds read low 0.96 | S. cerevisiae deletion strains, locus YLL026W, active compounds read low 0.998 | S. cerevisiae deletion strains, locus YLL041C, strain sdh2, active compounds read low 0.983 | S. cerevisiae deletion strains, locus YLR027C, strain aat2, active compounds read low 0.984 | S. cerevisiae deletion strains, locus YLR039C, strain RIC1, active compounds read low 0.991 | S. cerevisiae deletion strains, locus YLR058C, strain SHM2, active compounds read low 0.963 | S. cerevisiae deletion strains, locus YLR102C, strain apc9, active compounds read low 0.987 | S. cerevisiae deletion strains, locus YLR113W, strain HOG1, active compounds read low 0.966 | S. cerevisiae deletion strains, locus YLR221C, strain rsa3, active compounds read low 0.999 | S. cerevisiae deletion strains, locus YLR258W, strain gsy2, active compounds read low 1 | S. cerevisiae deletion strains, locus YLR262C, strain YPT6 (second series), active compounds read low 0.982 | S. cerevisiae deletion strains, locus YLR262C, strain YPT6, active compounds read low 0.964 | S. cerevisiae deletion strains, locus YLR268W, strain sec22, active compounds read low 0.988 | S. cerevisiae deletion strains, locus YLR320W, strain mms22, active compounds read low 0.96 | S. cerevisiae deletion strains, locus YLR330W, strain CHS5, active compounds read low 0.992 | S. cerevisiae deletion strains, locus YLR342W, strain FKS1 (second series), active compounds read low 1.11 | S. cerevisiae deletion strains, locus YLR342W, strain FKS1, active compounds read low 0.976 | S. cerevisiae deletion strains, locus YLR357W, strain rsc2, active compounds read low 0.961 | S. cerevisiae deletion strains, locus YLR370C, strain arc18, active compounds read low 0.982 | S. cerevisiae deletion strains, locus YLR371W, strain rom2, active compounds read low 0.999 | S. cerevisiae deletion strains, locus YLR384C, strain iki3, active compounds read low 0.974 | S. cerevisiae deletion strains, locus YLR418C, strain cdc73, active compounds read low 0.978 | S. cerevisiae deletion strains, locus YML016C, strain PPZ1, active compounds read low 0.986 | S. cerevisiae deletion strains, locus YML032C, strain rad52, active compounds read low 0.962 | S. cerevisiae deletion strains, locus YML120C, strain ndi1, active compounds read low 0.974 | S. cerevisiae deletion strains, locus YML124C, strain tub3, active compounds read low 0.987 | S. cerevisiae deletion strains, locus YMR058W, strain fet3, active compounds read low 0.977 | S. cerevisiae deletion strains, locus YMR078C, strain ctf18, active compounds read low 0.994 | S. cerevisiae deletion strains, locus YMR125W, strain sto1, active compounds read low 0.99 | S. cerevisiae deletion strains, locus YMR129W, active compounds read low 0.992 | S. cerevisiae deletion strains, locus YMR205C, strain PFK2, active compounds read low 0.966 | S. cerevisiae deletion strains, locus YMR223W, strain ubp8, active compounds read low 0.986 | S. cerevisiae deletion strains, locus YMR231W, strain pep5, active compounds read low 0.998 | S. cerevisiae deletion strains, locus YMR263W, strain SAP30, active compounds read low 0.967 | S. cerevisiae deletion strains, locus YMR307W, strain GAS1, active compounds read low 1.04 | S. cerevisiae deletion strains, locus YNL067W, strain RPL9B, active compounds read low 0.945 | S. cerevisiae deletion strains, locus YNL071W, strain lat1, active compounds read low 0.998 | S. cerevisiae deletion strains, locus YNL153C, strain GIM3, active compounds read low 0.932 | S. cerevisiae deletion strains, locus YNL183C, strain NPR1, active compounds read low 0.947 | S. cerevisiae deletion strains, locus YNL209W, strain ssb2, active compounds read low 0.989 | S. cerevisiae deletion strains, locus YNL233W, strain BNI4, active compounds read low 0.97 | S. cerevisiae deletion strains, locus YNL248C, strain rpa49, active compounds read low 0.985 | S. cerevisiae deletion strains, locus YNL250W, strain rad50, active compounds read low 0.968 | S. cerevisiae deletion strains, locus YNL271C, strain bni1, active compounds read low 0.986 | S. cerevisiae deletion strains, locus YNL298W, strain CLA4, active compounds read low 0.982 | S. cerevisiae deletion strains, locus YNL307C, strain MCK1, active compounds read low 0.995 | S. cerevisiae deletion strains, locus YNL322C, strain KRE1 (second series), active compounds read low 0.968 | S. cerevisiae deletion strains, locus YNL322C, strain KRE1, active compounds read low 0.985 | S. cerevisiae deletion strains, locus YNR049C, strain mso1, active compounds read low 0.976 | S. cerevisiae deletion strains, locus YNR052C, strain pop2, active compounds read low 0.987 | S. cerevisiae deletion strains, locus YOL006C, strain TOP1, active compounds read low 0.825 | S. cerevisiae deletion strains, locus YOL012C, strain htz1 0.766 | S. cerevisiae deletion strains, locus YOL147C, strain pex11, active compounds read low 0.993 | S. cerevisiae deletion strains, locus YOR001W, strain rrp6, active compounds read low 1.01 | S. cerevisiae deletion strains, locus YOR061W, strain CKA2, active compounds read low 0.949 | S. cerevisiae deletion strains, locus YOR069W, strain VPS5, active compounds read low 0.992 | S. cerevisiae deletion strains, locus YOR070C, strain gyp1, active compounds read low 0.993 | S. cerevisiae deletion strains, locus YOR080W, strain dia2, active compounds read low 0.975 | S. cerevisiae deletion strains, locus YOR083W, strain WHI5, active compounds read low 0.967 | S. cerevisiae deletion strains, locus YOR106W, strain vam3, active compounds read low 0.952 | S. cerevisiae deletion strains, locus YOR136W, strain idh2, active compounds read low 0.974 | S. cerevisiae deletion strains, locus YOR144C, strain elg1, active compounds read low 0.987 | S. cerevisiae deletion strains, locus YOR184W, strain ser1, active compounds read low 0.985 | S. cerevisiae deletion strains, locus YOR231W, strain MKK1, active compounds read low 0.978 | S. cerevisiae deletion strains, locus YOR265W, strain rbl2, active compounds read low 0.993 | S. cerevisiae deletion strains, locus YOR270C, strain vph1, active compounds read low 0.92 | S. cerevisiae deletion strains, locus YOR290C, strain snf2, active compounds read low 0.985 | S. cerevisiae deletion strains, locus YOR316C, strain cot1, active compounds read low 0.976 | S. cerevisiae deletion strains, locus YPL051W, strain arl3, active compounds read low 0.99 | S. cerevisiae deletion strains, locus YPL055C, strain LGE1, active compounds read low 0.881 | S. cerevisiae deletion strains, locus YPL078C, strain atp4, active compounds read low 0.971 | S. cerevisiae deletion strains, locus YPL106C, strain sse1, active compounds read low 0.955 | S. cerevisiae deletion strains, locus YPL240C, strain hsp82, active compounds read low 1 | S. cerevisiae deletion strains, locus YPL256C, strain CLN2, active compounds read low 0.978 | S. cerevisiae deletion strains, locus YPR119W, strain clb2, active compounds read low 0.983 | S. cerevisiae deletion strains, locus YPR141C, strain kar3, active compounds read low 0.978 | S. cerevisiae deletion strains, locus YPR163C, strain tif3, active compounds read low 0.984 | S. cerevisiae deletion strains, locus YPR167C, strain met16, active compounds read low 0.996 | S. cerevisiae deletion strains, strain wtn01, active compounds read low 0.992 | S. cerevisiae strains, strain wild type, active compounds read low 0.98
